Test [1] is described as follows: antimalarial activity against Dd2 strain (AID 2302;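 active = growth inhibition above 50% at the single 2 µM test dose, taken to imply half-maximal potency below 2 µM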;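 also: 0% = DMSO untreated growth and 100% = chloroquine plus artemisinin killed control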). To be noted: P. falciparum Dd2 in RBCs, LDH growth readout, 72 h; at 2 µM; active compounds read high.
Test [2] can be described thus: HepG2 cytotoxicity, primary screen, cytotoxicity control for P. falciparum antimalarial project, cell-based, ATP luminescence (AID 2303;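 active = inhibition above 50%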;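 also: 0% = DMSO wells and 100% = digitonin-killed cells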). To be noted: HepG2 viability, 24-48 h, at 10 µM, active compounds read high.
Test [3] concerns the target L-lactate dehydrogenase (Plasmodium falciparum (isolate CDC / Honduras)) (UniProt Q27743). Kind of test: PfLDH activity inhibition – cell lysate, 3D7 strain, counter-screen for P. falciparum growth inhibition project (AID 2304).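 Also: 0% = vehicle and 100% = reference inhibitor.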 The settings on record: P. falciparum 3D7 crude extract, LDH APAD/NBT absorbance; at 2 µM; active compounds read high. Background: A counterscreen serves to expose hits that act by an unwanted route or on another target.

The nature of test [4]: inhibition of 3D7 malaria parasite growth – strain 3D7 (AID 2306).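 Also: 0% = DMSO wells and 100% = chloroquine plus artemisinin control wells.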 The settings on record: P. falciparum 3D7 erythrocytic growth, LDH absorbance, 72 h; at 2 µM; active compounds read high.
Test [5] deals with Calcium-dependent protein kinase 1 (Plasmodium falciparum (isolate 3D7)) (UniProt P62344). Kind of test: PfCDPK1 kinase inhibitors, biochemical, TCAMS library (AID 1159585; cut-off not given, nearly all actives have IC50 up to about 0.98 µM;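 also: inhibitors leave more ATP so luminescence rises with inhibition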). The settings on record: recombinant PfCDPK1, Kinase-Glo ATP depletion luminescence.
Chain of Calcium-dependent protein kinase 1 (Plasmodium falciparum (isolate 3D7)) (P62344 whole entry, looked up): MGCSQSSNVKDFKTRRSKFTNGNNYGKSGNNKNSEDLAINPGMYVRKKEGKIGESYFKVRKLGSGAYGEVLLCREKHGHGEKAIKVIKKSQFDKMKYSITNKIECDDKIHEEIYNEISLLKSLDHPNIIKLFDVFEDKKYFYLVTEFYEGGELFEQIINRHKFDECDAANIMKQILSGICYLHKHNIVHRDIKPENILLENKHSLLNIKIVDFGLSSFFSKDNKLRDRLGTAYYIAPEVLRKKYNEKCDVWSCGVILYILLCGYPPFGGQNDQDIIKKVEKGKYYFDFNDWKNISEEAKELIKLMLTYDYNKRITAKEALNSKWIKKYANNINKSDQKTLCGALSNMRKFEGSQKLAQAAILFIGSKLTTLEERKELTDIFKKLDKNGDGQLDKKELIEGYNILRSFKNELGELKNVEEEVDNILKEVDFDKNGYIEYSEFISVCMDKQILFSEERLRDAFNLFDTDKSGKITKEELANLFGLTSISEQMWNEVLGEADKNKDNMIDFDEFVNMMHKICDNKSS
Test [6] concerns the target Plasmodium falciparum protein kinase 6 (PK6, PF3D7_1337100) (UniProt Q8IDW1). Kind of test: PfPK6 kinase inhibitors, biochemical, TCAMS library (AID 1159586). The settings on record: recombinant PfPK6, Kinase-Glo ATP depletion luminescence. A general note: In Kinase-Glo more light means more ATP remaining.
Test [7] deals with Protein kinase 7 (PK7), Plasmodium falciparum 3D7 (PF3D7_0213400) (UniProt Q7YTF7). Description: inhibition of Plasmodium PK7 catalytic activity – biochemical, TCAMS antimalarial set, Kinase-Glo luminescence (AID 1159587). To be noted: recombinant PfPK7, Kinase-Glo ATP depletion luminescence.
Chain of Protein kinase 7 (PK7), Plasmodium falciparum 3D7 (PF3D7_0213400) (Q7YTF7 1-343): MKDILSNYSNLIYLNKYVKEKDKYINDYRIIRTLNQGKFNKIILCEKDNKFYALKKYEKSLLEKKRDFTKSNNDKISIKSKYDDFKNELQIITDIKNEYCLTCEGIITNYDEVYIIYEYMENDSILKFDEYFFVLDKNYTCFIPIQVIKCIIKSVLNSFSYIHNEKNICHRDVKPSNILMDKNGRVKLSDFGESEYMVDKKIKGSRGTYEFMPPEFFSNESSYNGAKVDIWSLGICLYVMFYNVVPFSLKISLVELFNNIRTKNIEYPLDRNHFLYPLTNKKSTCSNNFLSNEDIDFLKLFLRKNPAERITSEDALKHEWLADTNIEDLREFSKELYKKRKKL
For test [8], the target named is Calcium-dependent protein kinase 4 (Plasmodium falciparum (isolate 3D7)) (UniProt Q8IBS5). Kind of test: PfCDPK4 kinase inhibitors, biochemical, TCAMS library (AID 1159588; cut-off not given, nearly all actives have IC50 up to about 0.91 µM). The settings on record: recombinant PfCDPK4, Kinase-Glo ATP depletion luminescence.
Chain of Calcium-dependent protein kinase 4 (Plasmodium falciparum (isolate 3D7)) (Q8IBS5 whole entry, looked up): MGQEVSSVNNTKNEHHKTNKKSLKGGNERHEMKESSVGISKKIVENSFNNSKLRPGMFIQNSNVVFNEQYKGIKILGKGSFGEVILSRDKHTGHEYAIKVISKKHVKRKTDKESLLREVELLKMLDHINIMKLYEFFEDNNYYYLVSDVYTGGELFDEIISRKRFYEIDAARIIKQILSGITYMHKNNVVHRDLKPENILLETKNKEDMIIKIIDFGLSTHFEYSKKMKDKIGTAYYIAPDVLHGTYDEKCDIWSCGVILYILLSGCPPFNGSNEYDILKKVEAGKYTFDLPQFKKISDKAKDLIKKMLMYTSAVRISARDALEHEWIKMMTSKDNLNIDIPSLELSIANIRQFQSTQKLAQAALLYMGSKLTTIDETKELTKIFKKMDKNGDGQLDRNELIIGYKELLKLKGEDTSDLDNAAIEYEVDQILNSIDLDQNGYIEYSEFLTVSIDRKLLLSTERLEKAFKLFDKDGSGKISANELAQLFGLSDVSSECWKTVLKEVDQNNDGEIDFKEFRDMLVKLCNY

Experimental findings from PubChem BioAssay are described below.

Molecules are shown by their SMILES. Unmarked numbers belong to inactive results. For some of these results: Potency and affinity values are given separately. Calls of active or inactive are those of the source. Unless noted, no rule for the calls is given here.

For orientation: inhibition means the relative decrease from the control value, in per cent.

Chain of Plasmodium falciparum protein kinase 6 (PK6, PF3D7_1337100) (Q8IDW1 1-305): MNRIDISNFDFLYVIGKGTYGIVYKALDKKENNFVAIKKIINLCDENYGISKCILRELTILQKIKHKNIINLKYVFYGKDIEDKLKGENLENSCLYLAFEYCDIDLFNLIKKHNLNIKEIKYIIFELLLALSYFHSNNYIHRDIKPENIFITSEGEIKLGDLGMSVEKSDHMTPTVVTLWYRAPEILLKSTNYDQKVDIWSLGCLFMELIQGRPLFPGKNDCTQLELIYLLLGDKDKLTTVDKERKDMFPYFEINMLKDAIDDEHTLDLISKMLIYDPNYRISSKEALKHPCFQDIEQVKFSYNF
Chain of L-lactate dehydrogenase (Plasmodium falciparum (isolate CDC / Honduras)) (Q27743 whole entry, looked up): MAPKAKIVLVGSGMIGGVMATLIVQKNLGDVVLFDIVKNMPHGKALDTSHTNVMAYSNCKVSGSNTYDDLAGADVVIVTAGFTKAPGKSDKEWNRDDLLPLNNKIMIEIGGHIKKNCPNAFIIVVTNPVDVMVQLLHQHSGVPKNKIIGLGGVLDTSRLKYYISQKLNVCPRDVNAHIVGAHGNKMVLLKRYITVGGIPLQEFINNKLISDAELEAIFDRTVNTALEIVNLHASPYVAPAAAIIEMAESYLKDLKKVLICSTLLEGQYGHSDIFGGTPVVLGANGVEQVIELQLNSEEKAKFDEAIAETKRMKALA

In the case of `O=C(/C=C/c1cccs1)NCC(NCCCNc1cc(=O)c2ccccc2[nH]1)c1cc(Br)cc(Br)c1` (stereo not given), the growth inhibition was 58% (active) in test [1] and 100% (active) in test [4]. Besides, the inhibition in test [2] and in test [3] was 0% throughout. The result in test [5], in test [6], in test [7] and in test [8] was inactive.

As for `O=C(Nc1cccc(Cl)c1)N(CCCn1ccnc1)Cc1csc(-c2ccc(CNCc3ccccc3)cc2)n1`, the figures for the growth inhibition in test [1] and in test [4] were 45% and 102% (active), respectively. Further, the figures for the inhibition in test [2] and in test [3] were 11% and 4%, respectively. In addition, the outcome in test [5], in test [6], in test [7] and in test [8] was inactive.

On to `CCN(CCCN1CCCCC1)c1cc(C)nc(Nc2cccc(OC(F)(F)F)c2)n1`, for which the figures for the growth inhibition in test [1] and in test [4] were 99% (active) and 102% (active), respectively. Besides, the inhibition in test [2] is 32%; in test [3] it was -2%. Further, the outcome in test [5], in test [6], in test [7] and in test [8] was inactive.

For `CC(C)(C)c1cc(C(=O)N2CCN(c3nccnc3C#N)CC2)n(Cc2ccccc2)n1`, the growth inhibition in test [1] is 93% (active); in test [4] it was 100% (active). Further, the inhibition in test [2] was -11%; in test [3], -9%. Moreover, the result in test [5], in test [6], in test [7] and in test [8] was inactive.

Regarding `O=C(NCc1ccccc1)Nc1ccc(-c2cccc(-c3nc4ccc(C(F)(F)F)cc4[nH]3)c2)cc1`, the growth inhibition is 23% in test [1] and 97% (active) in test [4]. The inhibition in test [2] is 56% (active); in test [3] it was -1%. For the same molecule, the outcome in test [5], in test [6], in test [7] and in test [8] was inactive.

On to `COc1cc(N(Cc2ccc(F)cc2)C(=O)c2ccc(-c3ccccc3)cc2)ccc1OCCN1CCCC1`, for which the growth inhibition is 4% in test [1] and 93% (active) in test [4]. Besides, the inhibition in test [2] was 11%; in test [3], -4%. The outcome in test [5], in test [6], in test [7] and in test [8] was inactive.

Turning to `COc1ccc(CCCCN2C(=O)C(c3ccccc3)(c3ccccc3)N=C2N)cc1`, the growth inhibition is 95% (active) in test [1] and 97% (active) in test [4]. In addition, the inhibition is 40% in test [2] and -2% in test [3]. Besides, the outcome in test [5], in test [6], in test [7] and in test [8] was inactive.

Consider `COc1ccccc1N1CCN(CCCCNC(=O)c2ccc(NC(=O)c3ccc(OC(F)(F)F)cc3)cc2)CC1`, for which the growth inhibition is 39% in test [1] and 100% (active) in test [4]. Also, the inhibition is 29% in test [2] and -6% in test [3]. The outcome in test [5], in test [6], in test [7] and in test [8] was inactive.

On to `CCCCc1cc(NCC)nc(Nc2cccc(OC)c2)n1`, for which the growth inhibition is 69% (active) in test [1] and 97% (active) in test [4]. In addition, the inhibition in test [2] is 9%; in test [3] it was -4%. The result in test [5], in test [6], in test [7] and in test [8] was inactive.

For the molecule `O=C(NCc1ccc(F)cc1)Nc1ccc(-c2ccc(-c3nc4ccccc4[nH]3)cc2)cc1`, the growth inhibition was 98% (active) in test [1] and 101% (active) in test [4]. In addition, the inhibition in test [2] was 43%; in test [3], 4%. Moreover, the outcome in test [5], in test [6], in test [7] and in test [8] was inactive.

For `CN(C)CCC1CCN(CCS(=O)(=O)c2cccc(Nc3ccc(-c4cccc(F)c4)cn3)c2)CC1`, the values for the growth inhibition in test [1] and in test [4] were 59% (active) and 100% (active), respectively. The inhibition in test [2] was 94% (active); in test [3], 5%. In addition, the outcome in test [5], in test [6], in test [7] and in test [8] was inactive.

As to `FC(F)(F)COc1ccc(CNCCCCCCNCc2ccc(OCC(F)(F)F)c3ccccc23)c2ccccc12`, the growth inhibition in test [1] is 93% (active); in test [4], 102% (active). For the same molecule, the inhibition is 99% (active) in test [2] and 3% in test [3]. The result in test [5], in test [6], in test [7] and in test [8] was inactive.

For the molecule `CCCc1cc(=O)oc2cc(OC)c(C(=O)CC(C)C)c(OC)c12`, the figures for the growth inhibition in test [1] and in test [4] were 67% (active) and 81% (active), respectively. The inhibition in test [2] was 3%; in test [3], 2%. Moreover, the outcome in test [5], in test [6], in test [7] and in test [8] was inactive.

For the molecule `Cc1c(C)n(C2CCCC2)c2ncnc(OC3CCN(CC(=O)NCC4CC4)CC3)c12`, the growth inhibition in test [1] and in test [4] was 89% (active) throughout. Also, the inhibition in test [2] was 20%; in test [3], 1%. Further, the result in test [5], in test [6], in test [7] and in test [8] was inactive.

On to `Oc1ccc(-c2cc(COc3ccccc3C(F)(F)F)c(C3=CCNCC3)cc2COc2ccccc2C(F)(F)F)cc1`, for which the growth inhibition in test [1] was 62% (active); in test [4], 100% (active). In addition, the inhibition in test [2] is 18%; in test [3] it was 3%. In addition, the outcome in test [5], in test [6], in test [7] and in test [8] was inactive.

With `c1ccc(Oc2ccc(Nc3ccnc(Nc4ccc(CN5CCOCC5)cc4)n3)cc2)cc1`, the growth inhibition was 38% in test [1] and 92% (active) in test [4]. For the same molecule, the inhibition was 46% in test [2] and -4% in test [3]. Further, the result in test [5], in test [6], in test [7] and in test [8] was inactive.

As for `Cc1cccc(NC(=S)NC2CCN(CCCCCNC(=O)/C=C/c3ccc(Cl)c(Cl)c3)CC2)c1`, the growth inhibition is 19% in test [1] and 97% (active) in test [4]. The inhibition is 14% in test [2] and 4% in test [3]. For the same molecule, the result in test [5], in test [6], in test [7] and in test [8] was inactive.

In the case of `CC(=O)Nc1ccc(C(=O)Nc2cccc(-c3ccc(-c4nc5c(C)cccc5[nH]4)cc3)c2)cn1`, the growth inhibition is 94% (active) in test [1] and 100% (active) in test [4]. Also, the inhibition in test [2] was 25%; in test [3], 4%. Also, the outcome in test [5], in test [6], in test [7] and in test [8] was inactive.

`CCCCN(CCCC)C(=O)CC(O)c1cc2c(Cl)cc(Cl)cc2c2cc(C(F)(F)F)ccc12` (stereo not given): the growth inhibition in test [1] was 68% (active); in test [4] it was 92% (active). For the same molecule, the inhibition was -12% in test [2] and -2% in test [3]. Moreover, the outcome in test [5], in test [6], in test [7] and in test [8] was inactive.

Consider `CCC(CC)C(CC(=O)NC(C)(C)CCc1ccccc1OC)Nc1ccc(C#N)c2ccccc12` (stereo not given), for which the growth inhibition is 91% (active) in test [1] and 93% (active) in test [4]. Further, the inhibition in test [2] was 9%; in test [3] it was -1%. The outcome in test [5], in test [6], in test [7] and in test [8] was inactive.
